Laboratory results: PubChem BioAssay AID2314 (National Center for Advancing Translational Sciences (NCATS), 2010)
In all, about 300,000 compounds went through this assay and about 37,000 (12%) were called active. Cut-off read from the data, not from the text of the source: active = max response mostly above about 13% (no sharp cut-off); inactive = mostly below about 14%. The list comes from a sample in which actives are over-represented; it also holds similar structures and randomly drawn compounds.

Test: Cycloheximide Counterscreen for Small Molecule Inhibitors of Shiga Toxin; note: read at 38.3 µM for the half of the compounds with a filed dose; 0% is about no effect
Details: cell reporter, cycloheximide protein synthesis inhibition counterscreen; active compounds read high
With `Cc1ccc(S(=O)(=O)N2CCN(C)CC2)cc1` the max response was 1.47% (inactive). In the case of `CCCCCCCCCCCCN=C(N)N`, the max response is reported as 13.5% (active). In the case of `COc1ccccc1Nc1cc(C(=O)NCCCN(C)C2CCCCC2)c2ccccc2n1`, the max response is reported as -15.5% (inactive). For `CCCC(C(=O)NCc1ccco1)N(C(=O)CNS(=O)(=O)c1ccccc1)C1CCCC1` (configuration not stated), the max response was 2.82% (inactive). With `NS(=O)(=O)c1ccc(CCNS(=O)(=O)c2cccc3cccnc23)cc1` the max response was -5.53% (inactive). For `Cc1c(C(=O)OC(C)C)sc(NC(=O)c2cccnc2)c1C#N`, the max response was 1.72% (inactive). With `O=C(CSc1ccsc1[N+](=O)[O-])N1CCCCC1` the max response was 26.9% (inactive). With `CCN(CC)P(=O)(Nc1ccc(SC(F)F)cc1)c1ccc(N(C)C)cc1NC(=O)c1ccco1` (configuration not stated) the max response was 11.5% (inactive). In the case of `CNC[C@H](CC1CCCCC1)NC[C@H](NCCC1CCCC1)[C@H](C)O`, the max response is reported as -3.05% (inactive). In the case of `O=C(Nc1ccc(NC(=O)c2cccs2)cn1)c1ccco1`, the max response is reported as 51.1% (active). With `Cc1nc(Cl)cc(N/N=C/c2ccccc2)n1` the max response was 9.02% (active). In the case of `CCOC(=O)CSc1nnc(CNc2ccc(F)cc2)o1`, the max response is reported as -0.571% (inactive). For `Clc1ccc(CN2CCCCCC2)cc1Cl`, the max response was -3.66% (inactive). In the case of `CCc1ccccc1S(=O)(=O)Cc1ccc(C(=O)NCCc2ccccc2)o1`, the max response is reported as 16% (inactive). With `O=C(NCCCn1ccnc1)/C(=C\c1ccccc1F)NC(=O)c1ccccc1` the max response was -1.78% (inactive). For `CCn1c(SCCC(C)C)nnc1-c1c[nH]c2ccccc12`, the max response was -5.75% (inactive). With `CC(CO)NCC12CC3CC(CC(C3)C1)C2` (configuration not stated) the max response was -1.89% (inactive). In the case of `S=c1[nH]cc(-c2ccc(Cl)cc2)n1-c1ccccc1`, the max response is reported as 9.09% (inactive). For `Cc1ccc(-n2c(C)cc(/C=C(\C#N)C(=O)NCC3CCCO3)c2C)cc1` (configuration not stated), the max response was 50.5% (active). In the case of `FC(F)(F)c1cc(-c2ccco2)nc(NCc2ccc(Cl)cc2)n1`, the max response is reported as -4.49% (inactive). With `COc1ccc(/C=N/NC(=O)C2CC2)c(OC)c1OC` the max response was 3.25% (inactive). With `CC[C@]1(c2ccccc2OC)C(=O)N(C(=O)OC)N1C(=O)OC` the max response was 29.1% (active). For `O=C1Nc2cc(C(=O)N3CCC(N4CCCCC4)CC3)ccc2S/C1=C\c1ccccc1`, the max response was -5.33% (inactive). For `CN(/C(=N/S(=O)(=O)c1cccs1)c1ccccc1)c1ccc(O)cc1`, the max response was 11.5% (inactive). With `CC(=O)c1cccc(NC(=O)c2ccncc2)c1` the max response was 7.01% (inactive). In the case of `CCn1c(O)c(N=NC(=O)c2cccc(S(=O)(=O)N3CCCCC3)c2)c2ccccc21`, the max response is reported as -2.88% (inactive). In the case of `COc1ccc(F)cc1C(=O)C1CCCN(C(=O)CCc2ccccn2)C1` (configuration not stated), the max response is reported as 7.94% (inactive). For `CCc1cc(=O)oc2c(C)c(OCC(=O)NCCN3CCOCC3)ccc12`, the max response was 1.6% (inactive). With `Cc1ccc(/C=N/NC(=O)C2=NNC(c3ccccc3)(c3ccccc3)C2)c(O)c1` the max response was 9.49% (inactive). For `CCOC(=O)/C(=C\c1ccc([N+](=O)[O-])cc1)C(=O)c1cc(C(C)=O)c(Nc2ccccc2)s1`, the max response was -4.46% (inactive). In the case of `CCOC(=O)C(C)n1cnc2scc(-c3ccc(C)c(C)c3)c2c1=O` (configuration not stated), the max response is reported as -0.876% (inactive). In the case of `Clc1ccc(-c2ncc3ccccn23)c(Cl)c1`, the max response is reported as -0.544% (inactive). In the case of `O=C(NCCc1ccc(F)cc1)c1n[nH]c2ccccc12`, the max response is reported as 43.7% (active). In the case of `Cc1ccc(/C=N/NC(=O)CNC(=O)COc2ccccc2)o1`, the max response is reported as -7.97% (inactive). In the case of `Cc1cccc(CSc2nnc(NC(=O)CSc3nnc(C)s3)s2)c1`, the max response is reported as 10.9% (inactive). In the case of `O=[N+]([O-])c1cccc(Nc2c3ccccc3nc3ccccc23)c1`, the max response is reported as 4.55% (inactive). With `CC(=O)Nc1ccc(C(=O)CSc2nc3ccc(C)cc3[nH]2)cc1` the max response was 19.9% (active). With `COc1cc(OC)c(C(=O)Nc2ccccc2-c2ccccc2)cc1OC` the max response was -1.49% (inactive). With `Cc1cc(C)cc(OCC(=O)Nc2cc(NC(=O)COc3cc(C)cc(C)c3)cc(C(=O)O)c2)c1` the max response was -5.04% (inactive). With `COc1cc(/C=N\Nc2ccc([N+](=O)[O-])cn2)ccc1OCC(=O)O` the max response was 15.7% (inactive). In the case of `CCn1ccnc1CN(C)C(=O)c1cc(COc2ccc(-n3cncn3)cc2)on1`, the max response is reported as -1.13% (inactive). For `COC(=O)C1=CN(c2ccc(F)c(F)c2)C=C(C(=O)OC)C1c1ccc([N+](=O)[O-])cc1`, the max response was 4.1% (inactive). In the case of `Cc1c(C)n(Cc2ccc(Cl)cc2)c2ccc(C(=O)NCCCN3CCOCC3)cc12`, the max response is reported as -6.61% (inactive). For `Cc1ccc(N2CC(C(=O)NCCS(=O)(=O)N3CCN(c4ccccc4)CC3)CC2=O)cc1` (configuration not stated), the max response was 1.37% (inactive). In the case of `S=c1[nH]nc(CSCc2ccc(Cl)cc2Cl)n1-c1ccccc1`, the max response is reported as -1.69% (inactive). For `CCN(CC)CCCNC(=O)c1cc2c(=O)[nH]c3ccc(C)cc3c2s1`, the max response was 0.225% (inactive). With `COc1cccc(C(=O)Nc2ccc(NC(=O)c3ccco3)cn2)c1` the max response was 55.5% (active). For `CCCCn1c(SCC(=O)N2CCOCC2)nc2c1c(=O)n(C)c(=O)n2C`, the max response was -6.86% (inactive). For `CCSc1nsc(NC(=O)Nc2ccccc2OC)n1`, the max response was 29.3% (active). In the case of `N#Cc1ccc(OCc2nnc(-c3ccc([N+](=O)[O-])cc3)o2)cc1`, the max response is reported as -2.49% (inactive). With `CC1CCC(N2CC(=O)N(Cc3ccc4c(c3)OCO4)C(c3ccc(F)cc3)C2=O)CC1` (configuration not stated) the max response was -2.2% (inactive). With `COc1ccc(-c2[nH]ncc2CN(C)Cc2cc(C)[nH]n2)c(F)c1` the max response was 7.91% (inactive). In the case of `CN(c1ccccc1)c1ccc([N+](=O)[O-])c2nonc12`, the max response is reported as 12% (active). With `CCOC(=O)c1c(CN(C)C)n(-c2ccccc2)c2cc(Br)c(O)cc12` the max response was -1.63% (inactive). For `CCOC(=O)c1c(Cc2ccc(Cl)cc2)c[nH]c1C`, the max response was 26.8% (active). With `Cn1c(=O)n(Cc2ccco2)c(=N)c2c3c(sc21)CCCC3` the max response was -4.49% (inactive). With `COc1ccccc1-n1ccnc1SCC(=O)NC(C)(C)C` the max response was -1.32% (inactive). In the case of `Cc1cccc(N=Nc2c(O)[nH]c3ccc(F)cc23)c1`, the max response is reported as 49% (active). For `CC(C)CC(=O)Nc1ccc(Cc2ccncc2)cc1`, the max response was -2.52% (inactive). For `Cc1ccc(OCC(=O)Nc2ccc3oc(=O)ccc3c2)cc1C`, the max response was -4.02% (inactive). In the case of `Cc1ccc(C(=O)N/C(=C/c2ccco2)C(=O)NCCc2c[nH]c3ccccc23)cc1C`, the max response is reported as 15.8% (active). In the case of `CC(=O)Nc1ccc(NC(=O)c2ccc3c(c2)C(=O)N(c2ccccc2C)C3=O)cc1`, the max response is reported as -2.35% (inactive). For `Cc1ccc(NC(=O)CN(C)CC(=O)Nc2cccc(F)c2)cc1[N+](=O)[O-]`, the max response was -3.93% (inactive). For `CC(C)C(=O)Nc1c(C(=O)c2ccc(F)cc2)oc2ccccc12`, the max response was -1.75% (inactive). With `O=C(CC12CC3CC(CC(C3)C1)C2)Nc1ccc2c(c1)COC2=O` the max response was -2.75% (inactive). In the case of `O=C(Nn1cnc2ccccc2c1=O)c1ccccc1`, the max response is reported as 18% (inactive). In the case of `CCc1ccc(Nc2ncc3c(n2)CC(c2ccco2)CC3=O)cc1` (configuration not stated), the max response is reported as 26.7% (active). For `Cc1cc(-c2nnc(CCC(=O)NC(c3ccccc3)c3ccccc3)o2)no1`, the max response was 25.2% (active). In the case of `Cc1cccc(C(=O)NCCCN2CCCC2=O)c1`, the max response is reported as -1.36% (inactive). With `CC(C)C(c1nnnn1C1CCCCC1)N1CCN(C(=O)c2ccco2)CC1` (configuration not stated) the max response was -3.08% (inactive). With `O=C1NC(c2ccncc2)Nc2sc3c(c21)CCCC3` (configuration not stated) the max response was 26.5% (active). For `COc1ccc(OC)c(Nc2nc(-c3ccc(O)c(O)c3)cs2)c1`, the max response was 0.815% (inactive). With `COc1ccc(NC(=O)CC2C(=O)NC3CCCCC3N2C(=O)c2ccc(F)cc2)cc1` (configuration not stated) the max response was -1.58% (inactive). For `CNc1[nH]ncc1[N+](=O)[O-]`, the max response was 40.2% (active). In the case of `COc1ccc(-c2noc(COc3ccc(Cl)c(C)c3)n2)cc1`, the max response is reported as 8.61% (inactive). With `Nc1[nH][nH]c(=O)c1N=Nc1ccc2c(c1)OCO2` the max response was 37.1% (active). In the case of `COc1ccc(-c2csc3nc(-c4ccccc4F)oc(=O)c23)cc1OC`, the max response is reported as -1.13% (inactive). With `Cc1cc(=O)oc2c(C)c(OC(C)C(=O)NC3CCN(Cc4ccccc4)CC3)ccc12` (configuration not stated) the max response was -2.67% (inactive). For `COc1c(C)cc(C(=O)C2CCCN(S(=O)(=O)c3c(C)noc3C)C2)cc1C` (configuration not stated), the max response was 5.32% (inactive). In the case of `Cc1ccnc(NS(=O)(=O)c2ccc(NC(=O)c3oc4ccccc4c3C)cc2)n1`, the max response is reported as 1.07% (inactive). With `CSc1ncc(Cl)c(C(=O)Nc2cc(C)ccc2C)n1` the max response was 7.29% (inactive). With `O=C(Nc1nnc(Cc2ccc(Cl)cc2)s1)c1cccnc1` the max response was 1.24% (inactive). For `CCOc1cc(C(=S)N2CCOCC2)ccc1OS(=O)(=O)c1ccc(Br)cc1`, the max response was -1.79% (inactive). In the case of `COc1ccc(CCNS(=O)(=O)c2cc3c(cc2C)NC(=O)CO3)cc1OC`, the max response is reported as -0.971% (inactive). For `COc1ccc2c(c1OC)C(=O)c1ccccc1C2=O`, the max response was 2.67% (inactive). For `COC(=O)C1=CN(Cc2ccc(OC)c(OC)c2)C=C(C(=O)OC)C1c1cccs1`, the max response was 8.87% (inactive). For `CC1CCN(C(=S)NC2CC3CCC2C3)CC1` (configuration not stated), the max response was -2.5% (inactive). With `O=C(NC(=S)NC1CCSC1=O)c1ccccc1F` (configuration not stated) the max response was 24.5% (active). With `CCNC(=O)Nc1ccc(S(=O)(=O)Nc2cnc(C)nc2C)cc1` the max response was -7.45% (inactive). For `CCOC(=O)CNc1nc(Cl)nc(Nc2ccccc2)n1`, the max response was 45.2% (active). With `Cn1ccnc1SCC(=O)Nc1ccc2c(c1)OCCO2` the max response was 18% (inactive). With `CNC(=O)/C(C#N)=C/c1c(F)cccc1Cl` the max response was 15.7% (active). For `O=C(c1ccccc1)c1ccc(C(=O)N2CCN(c3ccccc3)CC2)cc1`, the max response was 11.3% (inactive). For `Cc1ccc(C(=O)Nc2nnc(-c3ccncc3)s2)o1`, the max response was 0.697% (inactive). With `N#Cc1ccccc1S(=O)(=O)N1CCN(C(=O)c2cc(-c3ccccc3)nn2-c2ccccc2)CC1` the max response was -0.928% (inactive). In the case of `O=c1[nH]c(CCl)nc2cc(-c3ccc(Cl)cc3)sc12`, the max response is reported as 3.01% (inactive). In the case of `Cc1ccc(S(=O)(=O)NCc2ccc(C(=O)NC3CCC(C)CC3)cc2)cc1` (configuration not stated), the max response is reported as -10.9% (inactive).
